Assay [1] can be described thus: antimalarial activity against Dd2 strain (AID 2302;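 active = growth inhibition above 50% at the single 2 µM test dose, taken to imply half-maximal potency below 2 µM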;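 also: 0% = DMSO untreated growth and 100% = chloroquine plus artemisinin killed control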). Conditions: P. falciparum Dd2 in RBCs, LDH growth readout, 72 h; at 2 µM; active compounds read high.
Assay [2] in a line: human hepatoma cell viability loss – ATP luminescence, cytotoxicity control for P. falciparum antimalarial project, primary screen (AID 2303;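 active = inhibition above 50%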;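 also: 0% = DMSO wells and 100% = digitonin-killed cells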). As to conditions: HepG2 viability, 24-48 h, at 10 µM, active compounds read high.
In assay [3] the target is L-lactate dehydrogenase (Plasmodium falciparum (isolate CDC / Honduras)) (UniProt Q27743). Kind of assay: PfLDH activity inhibition – cell lysate, 3D7 strain, counter-screen for P. falciparum growth inhibition project (AID 2304).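 Also: 0% = vehicle and 100% = reference inhibitor.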 As to conditions: P. falciparum 3D7 crude extract, LDH APAD/NBT absorbance; at 2 µM; active compounds read high. For orientation: Counterscreens check selectivity or assay interference.

A short description of assay [4]: inhibition of 3D7 malaria parasite growth – strain 3D7 (AID 2306).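 Also: 0% = DMSO wells and 100% = chloroquine plus artemisinin control wells.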 As to conditions: P. falciparum 3D7 erythrocytic growth, LDH absorbance, 72 h; at 2 µM; active compounds read high.
Assay [5] addresses Calcium-dependent protein kinase 1 (Plasmodium falciparum (isolate 3D7)) (UniProt P62344). Put plainly: PfCDPK1 kinase inhibitors, biochemical, TCAMS library (AID 1159585; cut-off not given, nearly all actives have IC50 up to about 0.98 µM;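 also: inhibitors leave more ATP so luminescence rises with inhibition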). As to conditions: recombinant PfCDPK1, Kinase-Glo ATP depletion luminescence. (In general: Kinase-Glo reads ATP consumption through a luciferase reaction.)
In assay [6] the target is Plasmodium falciparum protein kinase 6 (PK6, PF3D7_1337100) (UniProt Q8IDW1). Kind of assay: PfPK6 kinase inhibitors, biochemical, TCAMS library (AID 1159586). As to conditions: recombinant PfPK6, Kinase-Glo ATP depletion luminescence.
The target in assay [7] is Protein kinase 7 (PK7), Plasmodium falciparum 3D7 (PF3D7_0213400) (UniProt Q7YTF7). Kind of assay: inhibition of Plasmodium PK7 catalytic activity – biochemical, TCAMS antimalarial set, Kinase-Glo luminescence (AID 1159587). Conditions: recombinant PfPK7, Kinase-Glo ATP depletion luminescence.
In assay [8] the target is Calcium-dependent protein kinase 4 (Plasmodium falciparum (isolate 3D7)) (UniProt Q8IBS5). Put plainly: PfCDPK4 kinase inhibitors, biochemical, TCAMS library (AID 1159588; cut-off not given, nearly all actives have IC50 up to about 0.91 µM). Conditions: recombinant PfCDPK4, Kinase-Glo ATP depletion luminescence.

20 molecules from PubChem BioAssay can be followed below.

As usually defined, the inhibition is the relative decrease from the control value, in per cent.

Values without a mark were called inactive. For some of these results: Potency and affinity values are given separately. Activity calls are given as the source filed them. Unless noted, no rule for the calls is given here.

Chain of Calcium-dependent protein kinase 4 (Plasmodium falciparum (isolate 3D7)) (Q8IBS5 whole entry, looked up): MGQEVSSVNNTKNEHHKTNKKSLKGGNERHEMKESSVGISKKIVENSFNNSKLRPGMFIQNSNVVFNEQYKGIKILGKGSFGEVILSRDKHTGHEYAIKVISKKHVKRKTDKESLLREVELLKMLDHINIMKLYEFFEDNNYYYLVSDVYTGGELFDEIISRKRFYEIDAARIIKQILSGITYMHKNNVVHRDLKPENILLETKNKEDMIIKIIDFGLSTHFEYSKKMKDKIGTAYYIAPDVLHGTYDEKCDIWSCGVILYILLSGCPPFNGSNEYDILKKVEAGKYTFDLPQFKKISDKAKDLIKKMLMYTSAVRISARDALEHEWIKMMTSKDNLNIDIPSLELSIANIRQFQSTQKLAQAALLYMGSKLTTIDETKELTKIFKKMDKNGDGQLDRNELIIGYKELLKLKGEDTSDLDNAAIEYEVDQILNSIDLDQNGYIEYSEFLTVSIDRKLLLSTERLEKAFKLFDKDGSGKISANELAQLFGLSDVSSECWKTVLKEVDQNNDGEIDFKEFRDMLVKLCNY
Chain of Plasmodium falciparum protein kinase 6 (PK6, PF3D7_1337100) (Q8IDW1 1-305): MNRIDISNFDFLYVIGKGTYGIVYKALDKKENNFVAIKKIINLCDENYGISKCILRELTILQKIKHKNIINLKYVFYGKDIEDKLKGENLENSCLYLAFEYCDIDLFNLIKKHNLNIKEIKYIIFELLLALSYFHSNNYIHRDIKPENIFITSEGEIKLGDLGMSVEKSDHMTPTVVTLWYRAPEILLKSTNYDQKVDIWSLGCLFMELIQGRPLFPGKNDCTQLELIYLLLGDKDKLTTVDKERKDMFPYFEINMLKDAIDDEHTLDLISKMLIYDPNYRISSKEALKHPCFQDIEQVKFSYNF
Chain of Protein kinase 7 (PK7), Plasmodium falciparum 3D7 (PF3D7_0213400) (Q7YTF7 1-343): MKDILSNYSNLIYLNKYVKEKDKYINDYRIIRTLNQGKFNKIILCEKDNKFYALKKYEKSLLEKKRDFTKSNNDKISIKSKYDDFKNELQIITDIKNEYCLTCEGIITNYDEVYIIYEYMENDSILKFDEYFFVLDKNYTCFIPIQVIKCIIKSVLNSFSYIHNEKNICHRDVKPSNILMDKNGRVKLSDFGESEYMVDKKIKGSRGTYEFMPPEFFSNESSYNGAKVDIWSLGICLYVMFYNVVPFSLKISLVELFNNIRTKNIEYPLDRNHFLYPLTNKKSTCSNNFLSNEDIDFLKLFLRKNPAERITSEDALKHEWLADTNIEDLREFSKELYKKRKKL
Chain of Calcium-dependent protein kinase 1 (Plasmodium falciparum (isolate 3D7)) (P62344 whole entry, looked up): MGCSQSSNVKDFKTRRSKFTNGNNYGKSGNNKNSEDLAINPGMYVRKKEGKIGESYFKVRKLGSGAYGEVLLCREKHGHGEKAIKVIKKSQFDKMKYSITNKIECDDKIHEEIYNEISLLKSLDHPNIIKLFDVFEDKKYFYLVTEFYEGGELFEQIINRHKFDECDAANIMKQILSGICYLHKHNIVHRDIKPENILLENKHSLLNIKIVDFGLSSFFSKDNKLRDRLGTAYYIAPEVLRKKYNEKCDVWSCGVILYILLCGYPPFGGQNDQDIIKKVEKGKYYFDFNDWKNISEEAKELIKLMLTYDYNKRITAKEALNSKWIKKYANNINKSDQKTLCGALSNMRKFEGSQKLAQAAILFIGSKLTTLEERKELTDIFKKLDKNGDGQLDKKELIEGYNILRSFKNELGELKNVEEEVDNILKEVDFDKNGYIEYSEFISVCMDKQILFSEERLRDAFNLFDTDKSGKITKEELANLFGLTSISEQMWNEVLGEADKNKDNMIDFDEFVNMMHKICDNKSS
Chain of L-lactate dehydrogenase (Plasmodium falciparum (isolate CDC / Honduras)) (Q27743 whole entry, looked up): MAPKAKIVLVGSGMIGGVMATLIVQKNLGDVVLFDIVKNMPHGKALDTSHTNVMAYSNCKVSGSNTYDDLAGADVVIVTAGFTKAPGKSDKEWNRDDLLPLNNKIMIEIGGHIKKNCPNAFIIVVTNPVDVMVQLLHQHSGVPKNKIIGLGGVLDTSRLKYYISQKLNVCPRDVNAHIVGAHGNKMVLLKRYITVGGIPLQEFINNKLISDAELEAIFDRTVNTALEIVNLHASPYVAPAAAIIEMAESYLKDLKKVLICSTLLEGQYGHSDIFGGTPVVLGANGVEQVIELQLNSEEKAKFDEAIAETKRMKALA

As for `CC(C)Sc1nc2c(c(=O)n1Cc1ccco1)C1(CCCCC1)Cc1ccccc1-2`, the growth inhibition was 99% (active) in assay [1] and 100% (active) in assay [4]. Further, the inhibition in assay [2] was 10%; in assay [3], 0%. In addition, the result in assay [5], in assay [6], in assay [7] and in assay [8] was inactive.
For the molecule `COc1ccc2nccc([C@@H](O)CN3CCC(NC(=O)c4cccc(-c5cc(C)no5)c4)CC3)c2c1`, the growth inhibition is 89% (active) in assay [1] and 93% (active) in assay [4]. Besides, the inhibition in assay [2] was 19%; in assay [3], 1%. Also, the outcome in assay [5], in assay [6], in assay [7] and in assay [8] was inactive.
As to `CCOC(=O)c1c(SCc2cccc(F)c2F)[nH]c2ccccc2c1=O`, the growth inhibition in assay [1] is 95% (active); in assay [4] it was 98% (active). In addition, the values for the inhibition in assay [2] and in assay [3] were 1% and -2%, respectively. Further, the outcome in assay [5], in assay [6], in assay [7] and in assay [8] was inactive.
Regarding `Cn1nc(C(F)(F)F)c(-c2ccc(F)cc2)c1NC(=O)Nc1ccccc1`, the values for the growth inhibition in assay [1] and in assay [4] were 99% (active) and 101% (active), respectively. Further, the inhibition in assay [2] was 3%; in assay [3], 6%. The outcome in assay [5], in assay [6], in assay [7] and in assay [8] was inactive.
As to `CC(C)c1cccc(OCC2CCN(c3ccc(C(=O)Nc4ccccc4)cn3)CC2)c1`, the growth inhibition in assay [1] was 90% (active); in assay [4] it was 95% (active). The inhibition in assay [2] is 9%; in assay [3] it was 4%. In addition, the outcome in assay [5], in assay [6], in assay [7] and in assay [8] was inactive.
Consider `CCCCCCn1c2c(c(=N)c3c1CCC3)CCC2`, for which the figures for the growth inhibition in assay [1] and in assay [4] were 83% (active) and 97% (active), respectively. Besides, the inhibition was 32% in assay [2] and -3% in assay [3]. Moreover, the outcome in assay [5], in assay [6], in assay [7] and in assay [8] was inactive.
Regarding `FC(F)(F)c1ccc(N2CCCN(Cc3cccc(-c4ccccc4CNCc4ccc5c(c4)OCO5)c3)CC2)nc1`, the growth inhibition was 11% in assay [1] and 87% (active) in assay [4]. For the same molecule, the results for the inhibition in assay [2] and in assay [3] were 23% and 3%, respectively. In addition, the result in assay [5], in assay [6], in assay [7] and in assay [8] was inactive.
For `COc1cccc(C=CC(=O)N(CCN)Cc2ccccc2)c1`, the growth inhibition is -4% in assay [1] and 99% (active) in assay [4]. Also, the inhibition in assay [2] is -14%; in assay [3], -3%. The result in assay [5], in assay [6], in assay [7] and in assay [8] was inactive.
For the molecule `CCN1CCN(c2ccc(Nc3c4ccccc4nc4ccccc34)cc2)CC1`, the growth inhibition in assay [1] was 100% (active); in assay [4], 99% (active). In addition, the results for the inhibition in assay [2] and in assay [3] were 24% and -2%, respectively. Besides, the outcome in assay [5], in assay [6], in assay [7] and in assay [8] was inactive.
As to `O=C(Nc1ccc(CN2CCOCC2)cc1)c1ccc(-c2ccc(Br)cc2)o1`, the values for the growth inhibition in assay [1] and in assay [4] were -4% and 92% (active), respectively. Besides, the inhibition in assay [2] is 3%; in assay [3] it was -2%. For the same molecule, the result in assay [5], in assay [6], in assay [7] and in assay [8] was inactive.
Consider `CC1(C)N=C(N)N=C(N)N1OCCCO`, for which the growth inhibition in assay [1] is -1%; in assay [4], 96% (active). Moreover, the inhibition is 27% in assay [2] and -2% in assay [3]. For the same molecule, the result in assay [5], in assay [6], in assay [7] and in assay [8] was inactive.
Take `Cc1nc(-c2cccc(Nc3nccc(NCC(O)c4ccccc4C)n3)c2)cs1` (stereo not given): the growth inhibition is 14% in assay [1] and 92% (active) in assay [4]. Moreover, the figures for the inhibition in assay [2] and in assay [3] were 38% and -2%, respectively. Besides, the outcome in assay [5], in assay [6], in assay [7] and in assay [8] was inactive.
For `COc1cc2nc(NCC3CCN(c4nc(N)c5cc(OC)c(OC)cc5n4)CC3)nc(N)c2cc1OC`, the growth inhibition in assay [1] was 73% (active); in assay [4], 92% (active). Besides, the inhibition is 12% in assay [2] and -2% in assay [3]. The result in assay [5], in assay [6], in assay [7] and in assay [8] was inactive.
Regarding `CS(=O)(=O)c1ccc(-n2nc(C(F)(F)F)cc2-c2ccc(/C=N/OCC(=O)O)o2)cc1`, the growth inhibition is 0% in assay [1] and 87% (active) in assay [4]. In addition, the inhibition is -15% in assay [2] and -7% in assay [3]. For the same molecule, the result in assay [5], in assay [6], in assay [7] and in assay [8] was inactive.
For `COc1ccc(Cl)cc1C(=O)Nc1ccc(-c2nc3ccccc3[nH]2)cc1`, the values for the growth inhibition in assay [1] and in assay [4] were 39% and 92% (active), respectively. Also, the results for the inhibition in assay [2] and in assay [3] were 42% and -7%, respectively. Moreover, the result in assay [5], in assay [6], in assay [7] and in assay [8] was inactive.
As to `O=C(NCCc1cccc(Cl)c1Cl)c1ccc(N2CCN(c3ccncc3)CC2)nc1`, the results for the growth inhibition in assay [1] and in assay [4] were 79% (active) and 101% (active), respectively. Further, the figures for the inhibition in assay [2] and in assay [3] were 38% and 2%, respectively. Further, the outcome in assay [5], in assay [6], in assay [7] and in assay [8] was inactive.
In the case of `CCOC(=O)c1ccc(NC(=O)Nc2ccc(-c3cccc(-c4nc5ccc(F)cc5[nH]4)c3)cc2)cc1`, the results for the growth inhibition in assay [1] and in assay [4] were 100% (active) and 102% (active), respectively. Moreover, the values for the inhibition in assay [2] and in assay [3] were 98% (active) and 2%, respectively. Also, the result in assay [5], in assay [6], in assay [7] and in assay [8] was inactive.
Take `CC(C)NCc1ccc(-c2cccc(-c3nc4ccc(C(F)(F)F)cc4[nH]3)c2)cc1`: the growth inhibition was 100% (active) in assay [1] and 101% (active) in assay [4]. Besides, the inhibition was 21% in assay [2] and -5% in assay [3]. The outcome in assay [5], in assay [6], in assay [7] and in assay [8] was inactive.
In the case of `Brc1ccc(Nc2nc(NCc3ccccc3)c3ccccc3n2)cc1`, the figures for the growth inhibition in assay [1] and in assay [4] were 99% (active) and 101% (active), respectively. The inhibition in assay [2] is 24%; in assay [3], -4%. Moreover, the outcome in assay [5], in assay [6], in assay [7] and in assay [8] was inactive.
Turning to `Cc1nc2ccc3ccc(CNc4ccc(C(=O)N[C@@H](CCC(=O)O)C(=O)O)c(F)c4)cc3c2c(=O)[nH]1`, the growth inhibition in assay [1] and in assay [4] was 96% (active) each time. Also, the values for the inhibition in assay [2] and in assay [3] were 41% and -1%, respectively. In addition, the result in assay [5], in assay [6], in assay [7] and in assay [8] was inactive.
